FXN GAA850 act – activators of GAA850 frataxin (FXN) promoter | HEK293 lucGAA850 FXN promoter luciferase reporter, 24 h; percent of 10 µM SAHA response | activation, % at 6 µM | 360,000 compounds, 0.56% hits;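 active means activation above the average of all compounds screened plus 3 SD, cutoff fixed separately per campaign, cut at about 7.5% in these data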;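 further: 0% = DMSO wells and 100% = 10 µM SAHA wells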
esBAF inh – blocks esBAF chromatin remodeling in mouse ES cells; Bmi1-luciferase knock-in reporter, 24 h; 100% = twice the neutral-well signal; reporter increase, % at 12.5 µM; 350,000 compounds, 2% hits; in the data active means activation above about 40%; inconclusive means no clear call, values can overlap the other calls;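 further: 0% = median of the plate's neutral control wells and 100% = double that signal; a rise in the Bmi1 reporter signal indicates esBAF inhibition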
MITF TRPM1 HTS – MITF TRPM1 promoter activation in melanoma cells. SK-MEL-5 TRPM1-promoter luciferase, 24 h; % of positive control, neutral wells = 0. activation, % at 12.5 µM. 300,000 compounds, 0.75% hits;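 active means mean activation of at least 80% with every replicate also reaching 80%; inconclusive means mean reaches 80% but some replicate falls short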;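 further: 0% = neutral control wells and 100% = parthenolide positive control wells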
AHR act – activators of human aryl hydrocarbon receptor; AHR-responsive luciferase reporter cells, luminescence; activation, % at 5 µM; 320,000 compounds, 2.5% hits; in the data active means activation above about 47%;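 further: 0% = vehicle wells and 100% = reference agonist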
Wnt bcat act – Wnt/beta-catenin pathway activation. 300,000 compounds, 1.2% hits. Wnt/beta-catenin reporter cell assay, activator, plate reader. activation, % at 9.35 µM; in the data active means activation above about 30%, passing the limit was not always enough; inconclusive means no clear call, values can overlap the other calls;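 further: 0% = neutral control wells and 100% = positive control wells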
* marks the source's active call; other numbers are inactive results. Only some compounds are listed: those with a hit (about 4.2% of all), similar ones and a draw of the others.

What do the screens show for `Cn1nc(-c2ccccc2)nc1-c1ccccc1`?
FXN GAA850 act: 7; esBAF inh: inconclusive; MITF TRPM1 HTS: 60; AHR act: 48*; Wnt bcat act: inconclusive

Results for CO[C@H]1CN(C)C(=O)c2cc(NC(=O)NC(C)C)ccc2OC[C@@H](C)N(Cc2cncnc2)C[C@@H]1C ?
esBAF inh: 1

How did C[C@@H]1CN([C@@H](C)CO)C(=O)c2cc(NC(=O)CCC(F)(F)F)ccc2O[C@@H](C)CCCCO[C@H]1CN(C)S(=O)(=O)c1ccc(Cl)cc1 do in these assays?
esBAF inh: 1

What do the screens show for `Cc1noc(C)c1NC(=O)N(C)C[C@@H]1Oc2cc(C#CCC3CCCC3)ccc2S(=O)(=O)N([C@@H](C)CO)C[C@H]1C`?
esBAF inh: -1

What do the screens show for `O=C1c2ccccc2C(=O)N1CCSc1ncn[nH]1`?
FXN GAA850 act: 0; esBAF inh: 6; MITF TRPM1 HTS: 1; AHR act: -11; Wnt bcat act: 0

Results for Cc1ccc(S(=O)(=O)N(C)C[C@H]2Oc3ccc(NC(=O)CCCN(C)C)cc3CC(=O)N([C@H](C)CO)C[C@@H]2C)cc1 ?
esBAF inh: -1

What do the screens show for `O=C(CNc1ccc2c(c1)OCO2)N/N=C\c1ccccc1Cl`?
FXN GAA850 act: 2; esBAF inh: 1; MITF TRPM1 HTS: 0; AHR act: 81*

Results for O=c1c2[nH]c3ccccc3c2nc2n1CCCS2 ?
FXN GAA850 act: 2; MITF TRPM1 HTS: 4; AHR act: 66*; Wnt bcat act: 2

Results for COc1cc2c(cc1NC(=O)c1cccc([N+](=O)[O-])c1)oc1ccccc12 ?
FXN GAA850 act: -2; MITF TRPM1 HTS: -53; AHR act: 58*

How did COC(=O)N/N=C/c1cn(Cc2ccccc2F)c2ccccc12 do in these assays?
FXN GAA850 act: 5; esBAF inh: 4; MITF TRPM1 HTS: -12; AHR act: 58*; Wnt bcat act: -3

What do the screens show for `C=CCn1c(CC(=O)OC)csc1=Nc1ccc(C(C)=O)cc1`?
FXN GAA850 act: 6; esBAF inh: 55*; MITF TRPM1 HTS: 52; AHR act: 1; Wnt bcat act: -1

What do the screens show for `C[C@H]1CN([C@@H](C)CO)C(=O)c2cc(NS(=O)(=O)c3ccc(F)cc3)ccc2O[C@H]1CN(C)Cc1ccc(C(F)(F)F)cc1`?
esBAF inh: -3

What do the screens show for `S=C(c1ccc(-c2ccc(Br)cc2)o1)N1CCCCC1`?
FXN GAA850 act: 6; esBAF inh: 48*; MITF TRPM1 HTS: 72; AHR act: 27; Wnt bcat act: 46*

How did C=CCc1ccc(OCC(O)COCC)c(OC)c1 (stereo not drawn) do in these assays?
FXN GAA850 act: 2; esBAF inh: 41*; MITF TRPM1 HTS: 93*; AHR act: 7

What do the screens show for `COc1ccccc1-c1ccc([C@@H]2[C@H]3CN(S(=O)(=O)c4cn(C)cn4)CCCCN3[C@H]2CO)cc1`?
esBAF inh: 5

Results for Cc1nc(/C=C/c2ccccc2)cc(/C=C/c2ccccc2)n1 ?
FXN GAA850 act: 1; esBAF inh: 35; MITF TRPM1 HTS: 17; AHR act: 10; Wnt bcat act: 29

How did O=C(Nc1nc(-c2ccc3c(c2)OCCO3)cs1)C1CCCC1 do in these assays?
FXN GAA850 act: 5; MITF TRPM1 HTS: 144*; AHR act: 34; Wnt bcat act: 44*

How did COc1cc(NC(C)=O)ccc1NC(=O)c1cc2ccccc2o1 do in these assays?
FXN GAA850 act: 3; esBAF inh: 55*; MITF TRPM1 HTS: 39; AHR act: 3; Wnt bcat act: 3

How did CCN(CC)S(=O)(=O)c1ccc2c(c1)nc(-c1ccccn1)n2C do in these assays?
FXN GAA850 act: 6; esBAF inh: 60*; AHR act: 15; Wnt bcat act: 17

What do the screens show for `CC(C)(C)c1ccc(NC(=O)c2ccc(=O)[nH]n2)cc1`?
FXN GAA850 act: 6; esBAF inh: 14; MITF TRPM1 HTS: 97*; AHR act: 9; Wnt bcat act: 33*

Results for c1ccc(-c2noc(CN3CCN(c4ccccc4)CC3)n2)cc1 ?
FXN GAA850 act: 0; esBAF inh: 4; MITF TRPM1 HTS: -6; AHR act: 2; Wnt bcat act: 0

What do the screens show for `Cc1noc(C)c1S(=O)(=O)Nc1ccc2c(c1)C(=O)N([C@H](C)CO)C[C@H](C)[C@H](CN(C)S(=O)(=O)c1c(C)noc1C)OCCCC[C@H](C)O2`?
esBAF inh: 0

How did O[C@@H]1COC(Nc2ccc(N=Nc3ccccc3)cc2)C[C@@H]1O (stereo partly drawn) do in these assays?
AHR act: -5; Wnt bcat act: 46*

Results for COc1ccc(S(=O)(=O)Nc2ccc3c(c2)[C@H]2C[C@H](CC(=O)N(C)C)O[C@@H](CO)[C@H]2O3)cc1 ?
esBAF inh: 5
